Here are results for 40 compounds from PubChem BioAssay (NCATS).

Where “and” joins values, the source holds several entries; their conditions need not be identical. Equal values may be shown once. Results filed as inconclusive are left out. A number with no mark means an inactive call. Calls of active or inactive are those of the source. The call rests on the fitted dose curve; in most records, active means well fitted activation curve with a large enough effect; inconclusive means small, poorly fitted or top-dose-only effect; inactive means no such curve, though single readings can be large or run the other way.
Potency means the concentration at half of the fitted maximal effect.

Cellular tumor antigen p53 (Homo sapiens), sequence (P04637 whole entry, looked up): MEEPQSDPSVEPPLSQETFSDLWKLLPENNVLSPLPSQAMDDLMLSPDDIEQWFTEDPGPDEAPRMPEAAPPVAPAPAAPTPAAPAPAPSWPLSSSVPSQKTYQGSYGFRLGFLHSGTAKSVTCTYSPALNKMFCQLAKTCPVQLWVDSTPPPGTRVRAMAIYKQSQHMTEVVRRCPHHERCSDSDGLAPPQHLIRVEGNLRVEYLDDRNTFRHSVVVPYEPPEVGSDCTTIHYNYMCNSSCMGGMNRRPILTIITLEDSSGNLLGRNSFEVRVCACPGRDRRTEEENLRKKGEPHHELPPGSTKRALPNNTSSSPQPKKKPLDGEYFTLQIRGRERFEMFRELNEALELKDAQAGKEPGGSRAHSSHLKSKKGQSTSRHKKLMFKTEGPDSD

The experiment concerns the target Cellular tumor antigen p53 (Homo sapiens) (UniProt P04637). Kind of experiment: Primary qHTS for small molecule compounds that upregulate eGFP-tagged delta133p53alpha (in N-terminal) cells. (AID 2060322). Further: nearly all actives have a fitted effect of over 75% in size.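 On activation: cells pre-induced with doxycycline then dosed without doxycycline; series mostly up to about 56 µM; 0% = DMSO vehicle and 100% = reference activator.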 The conditions noted are these: NCI-H358 eGFP-delta133p53alpha fluorescence, 24 h; activation: active compounds read high. An excerpt:
Assay Development and Screening Technology
National Center for Advancing Translational Sciences (NCATS),
National Institute of Health (NIH), Rockville, Maryland
Cellular senescence (CS) is one of the hallmarks of aging and age-related diseases. Senescent cells are characterized by an irreversible growth arrest, an increase in senescence-associated beta-galactosidase (SA-beta-gal) activity and p16INK4a expression, an activation of the DNA damage response pathways, and the emergence of a senescence-associated secretory phenotype (SASP).
Delta133p53alpha, a human/primate-specific p53 protein isoform, delays or inhibits the induction of CS and SASP in various types of human cells, including progeria-derived fibroblasts, primary normal astrocytes, and CD8+ T lymphocytes. Induction of delta133p53alpha with small molecule compounds may provide therapeutic opportunities for inhibition of senescence/SASP-associated pathologies in progeria syndromes, astrocyte-mediated neuroprotection in neurodegenerative diseases, and possibly prevention and treatment of a wider range of senescence- and aging-associated diseases.
Here we report the development and validation of a cell-based quantitative high throughput screening (qHTS) assay in 1,536-well format. This qHTS assay uses the NCI-H358 cell line with doxycycline-inducible expression of enhanced green fluorescent protein (eGFP)-tagged delta133p53alpha, which allows efficient and highly quantitative measurement of the protein levels.
PROTOCOL TABLE (as described by Inglese J, Shamu CE and Guy RK. 2007)
SEQUENCE No. (e.g., 1, 2, 3, etc.); […] (e.g., Cells, Incubation, Reagent, etc.); VALUE; DESCRIPTION.
1; Cells; 4uL; 800 doxycycline treated cells / well in doxycycline-free media, 1536-well black, clear-bottom low base Aurora microplates.
2; Compounds; 23 nL; Kalypsis pin tool (Wako) equipped with 1536-well pin heads, 5-azacytidine positive control.
3; Incubation; 24 hr; 37C, 5% CO2; 95% relative humidity.
4; Aspiration; 1x; BioTek EL406 washer dispenser (Agilent).
5; Fixing; 3.5% paraformaldehyde, BioTek EL406 washer dispenser (Agilent).
6; Washing; 1x PBS; BioTek EL406 washer dispenser (Agilent).
7; Nuclei staining; 1:1000 dilution of Hoechst 33342 (Thermofisher), BioTek EL406 washer dispenser (Agilent).
8; Incubation; 20 min; in the dark at room temperature.
9; Washing; 2x, 1x PBS (ThermoFisher), BioTek EL406 washer dispenser (Agilent).
10; Reagent; 10 uL; 1x PBS per well, sealed with clear adhesive tape.
NOTES (numbers refer to sequence numbers above).
1. NCI-H358 cells expressing eGFP-tagged delta133p53alpha were grown in T75 culture flasks and treated with doxycycline for 24h, at 10 ng/ml for eGFP-D133p53a cells (N-terminal cell) and 100 ng/ml for D133p53a-eGFP cells (C-terminal cells). Cells were trypsinized, counted using a Counted 3 Automated Cell Counter (Thermo Fisher), and diluted to a concentration of 200,000 cells/ml. A Multidrop Combi Reagent Dispenser (ThermoFisher) was used to dispense 800 cells/well in […] of doxycycline-free media, into 1536-well black/clear bottom low base plates (AuroraMicroplates).
2. After plating cells, 23 nl of compound library, DMSO vehicle control or positive control (5-azacytidine) were transferred by Pin Tool (Wako). The plate map layout was the same for each plate: (column 1) non-doxycycline treated cells + DMSO vehicle control; (column 2) doxycycline treated cells + DMSO vehicle control baseline; (column 3) doxycycline treated cells + positive control 57.5 uM final concentration 5-azacytidine; (column 4) doxycycline treated cells + serial dilution of 5-azacytidine, 16-point 1:2 titration spanning 1.8 nM to […] final concentration; (columns 5-48) doxycycline treated cells + titration of library compounds.
3. Cells were incubated at 37 °C, 5 % CO2, 95% RH with breathable metal lid for 24h.
4-10. […] After two washes, 10 ul of 1X PBS (Thermo Fisher) was dispensed to each well. Clear adhesive plate seals (VWR) were applied and plates stored at 4 °C.
11. […]
In general terms: qHTS replaces the single test concentration by a dilution series.
`CC(C)(O)C1CCC(C)(C2CCC3(C)C4CCC5C(C)(C(=O)OC6OC(CO)C(O)C(O)C6O)C(O)CC(O)C56CC46CCC23C)O1` (stereo not given): the activation is -11.5%.

In the case of `COc1cccc([C@@H](C)NCCCc2ccccc2Cl)c1`, the activation was -21.4%.

Turning to `COC(=O)C1=COC(OC2OC(CO)C(O)C(O)C2O)C2C(COC(=O)/C=C/c3ccc(O)cc3)C(O)C(O)C12` (stereo not given), the activation was -6.87%.

In the case of `NC(=O)c1cccc2cn(-c3ccc([C@@H]4CCCNC4)cc3)nc12`, the activation was 20.3% and 6.68%.

Consider `CC1=C(CCC(C)O[C@@H]2O[C@H](CO)[C@@H](O)[C@H](O)[C@H]2O)C(C)(C)CCC1=O` (stereo not given in full), for which the activation is -16.8%.

In the case of `COC(=O)C1=CO[C@@H](O[C@@H]2O[C@H](CO)[C@@H](O)[C@H](O)[C@H]2O)C2C1CC(O)C2C` (stereo not given in full), the activation was 2.29%.

For `COc1ccc2c(OCc3nnc4ccc(-c5ccccc5)nn34)ccnc2c1`, the activation was -0.776% and -8.11%.

`C=C1C(OC(C)=O)C(=O)C2C(C)(C)C(O)CCC2(C)C1CC(OC(C)=O)/C(C)=C/COC(C)=O` (stereo not given): the activation is -14.5%.

Take `CCCn1c(=O)c2[nH]c(C34CC5CC3C[C@@H](C5)C4)nc2n(CCC)c1=O`: the activation is 31.9%.

As for `Cc1cc(-c2nc(-c3ccc(OC(F)(F)F)cc3)no2)nn1Cc1ccnc(N2CCN(C3CC3)CC2)c1`, the activation is -0.955%.

For the compound `CN(C)C(=S)SC(=S)N(C)C`, the Potency was 21.9 µM (active).

As for `C=C1C[C@H](O)[C@@H](O)[C@@]2(C)C1[C@@H](O)[C@H]1OC(=O)C3[C@@H](C)[C@@H](O)[C@H](O)C2[C@]31C` (stereo not given in full), the activation was 0.763%.

As to `CC[C@H]1OC(=O)[C@H](C)[C@@H](O[C@H]2C[C@@](C)(OC)[C@@H](O)[C@H](C)O2)[C@H](C)[C@@H](O[C@@H]2O[C@H](C)C[C@H](N(C)C)[C@@H]2O)[C@](C)(OC)C[C@@H](C)C(=O)[C@H](C)[C@@H](O)[C@]1(C)O`, the activation was -25.1%.

In the case of `CC1(C)C[C@H](O)C[C@@]2(C)[C@H]1[C@H](O)C=C1COC(=O)[C@@]12O`, the activation is 6.11%.

As to `CCCCC#Cc1nc(NC)c2ncn([C@@H]3O[C@H](CO)[C@@H](O)[C@H]3O)c2n1`, the activation was -3.87%.

For the compound `COc1c(C)cc(NC(=O)c2nn(Cc3ccc(F)cc3)c3c2CN(C(=O)c2ccc[nH]2)C[C@]3(C)C(N)=O)cc1C`, the activation was 0.333%.

For `O=C(NO)c1ccc(CC(=O)N(CCO)c2ccccc2)cc1`, the activation is -8.59% and 7.82%.

Consider `COc1ccccc1N1CCN(CCCCN2C(=O)c3ccccc3C2=O)CC1`, for which the activation is -14.4%.

Regarding `Cc1c(C(=O)NN2CCCCC2)nn(-c2ccc(Cl)cc2Cl)c1-c1ccc(Cl)cc1`, the activation was 8.47% and -3.72%.

Take `O=C(O)Cc1sc(-c2ccccc2)nc1-c1ccc(Cl)cc1`: the activation was -17.6%.

`C[C@@H]1C[C@@H]([C@@H](O)C(C)(C)O)O[C@H]2C[C@@]3(C)C(=C12)C[C@H](O)[C@H]1[C@@]2(C)CCC(=O)C(C)(C)C2CC[C@@]13C` (stereo not given in full): the activation is -6.87%.

With `C[C@H](N)C(=O)N[C@@H](Cc1ccc(O)cc1)C(=O)N1CCC[C@H]1C(=O)NCC(=O)N[C@@H](CCCCN)C(=O)N[C@@H](Cc1ccccc1)C(N)=O`, the activation is -5.67%.

Regarding `CC(C)c1ccccc1Cc1cc(C(=O)Nc2ccc(S(=O)(=O)c3ccccc3C(C)(C)C)cc2)c(O)c(O)c1O`, the activation is -33%.

Turning to `Nc1cc(C(Cl)=C(Cl)Cl)c(S(N)(=O)=O)cc1S(N)(=O)=O`, the activation is 44.6%.

For `O=c1c(O)c(-c2ccc(O)c(O)c2)oc2cc(O)ccc12`, the activation is -6.9%.

Consider `C/C=C/C=C/C=C/C(=O)O[C@@H]1C=C(CO)C(O)(C(=O)O)[C@@]2(C)CCCC(C)(C)[C@H]12` (stereo not given in full), for which the activation was -9.92%.

With `CCCCOCCOc1nc(-c2ccc(C(=O)O)c(F)c2)sc1C`, the activation is 13.4%.

`O=C(O)C1=CCCNC1`: the activation was -16.6%.

Consider `Cc1cccc(CN2CCN(C(c3ccccc3)c3ccc(Cl)cc3)CC2)c1` (stereo not given), for which the activation is 5.02% and 0.39%.

Regarding `COc1ccc2cc(-c3cc(-c4cc(Cl)cc(Cl)c4)nn3C(C)c3ccc(C(=O)NCCC(=O)O)cc3)ccc2c1` (stereo not given), the activation is 29.1%.

Turning to `O=C(Nc1ccccc1-c1cn2c(CN3CCNCC3)csc2n1)c1ccc2ccccc2n1`, the activation was 11%.

As to `CCN(CC)CCOC(=O)C(c1ccccc1)c1ccccc1`, the activation is -8.47%.

As to `CC1(C)[C@@H]2CC=C(CO[C@@H]3O[C@H](CO[C@@H]4OC[C@H](O)[C@H](O)[C@H]4O)[C@@H](O)[C@H](O)[C@H]3O)[C@H]1C2`, the activation is -4.46%.

`CC[C@@](C)(Nc1ccnc(-c2c[nH]c3ncccc23)n1)C(=O)NCC(F)(F)F`: the activation was 18.8%.

Regarding `O=C(O)C(=O)Nc1cccc(-c2nn[nH]n2)c1`, the activation was -3.95%.

Regarding `C=C1C(=O)O[C@H]2[C@@H]1CCC(C)=CCC[C@@]1(C)O[C@@H]21`, the Potency was 19.3 µM (active).

In the case of `CCC(CC)C(=O)Nc1sc2c(c1C#N)CCC(C(C)(C)CC)C2` (stereo not given), the activation is -3.34%.

On to `O=C1O[C@H]([C@@H](O)CO)C(O)=C1O`, for which the activation was -9.6%.

As to `CN1CCC(=C2c3ccccc3CC(=O)c3sccc32)CC1`, the activation is 59.8% and 8.47% and -42.7%.

With `O=C(CCCN1CCN(c2ccccn2)CC1)c1ccc(F)cc1`, the activation was -3.82%.
